Pf apPOL block = Pf-apPOL DNA polymerase inhibition; Recombinant Pf-apPOL, molecular beacon fluorescence, 1.5 h; inhibition, % at 10 µM; hit rate 0.25% among 210,000; AID 1794808
mHTT CaM bind = disrupts binding of mutant huntingtin to calmodulin | AlphaScreen His-mHTT/GST-CaM binding, luminescence | inhibition, % at 15 µM | hit rate 3.6% among 190,000 | AID 1671202
Large screens that a line does not name were inactive; ! = a repeat was not active. An excerpt weighted towards active compounds, which were near 3.6% of everything screened. No stated cut-off is given here; in the data, active means inhibition above about 50%; inactive means the rest.

CC(=O)c1ccc(NC(=O)c2ccc(-c3ccc([N+](=O)[O-])cc3)o2)cc1	none
COc1ccc2[nH]cc(CCN3CC(C(=O)Nc4cc(F)cc(F)c4)CC3=O)c2c1 (centres undefined)	none
CC(C)C1C(=O)N(Cc2cn(CCC3OCCCO3)nn2)CCS(=O)(=O)N1Cc1ccc(-c2cccc(N(C)C)c2)cc1 (centres undefined)	mHTT CaM bind 61.1
Cc1cccc(COC[C@H](Cc2ccccc2)N2CCN(C(=O)c3ccc(C(F)(F)F)cc3)CCC2=O)c1	mHTT CaM bind 98.6
OCCCn1c(-c2ccc(F)cc2)csc1=Nc1ccc(F)cc1	mHTT CaM bind 59
O=[N+]([O-])c1ccc(S(=O)(=O)N2CCN(Cc3cccs3)CC2)cc1	none
CCOc1ccc(-n2c(=O)c3sccc3n(Cc3ccccc3C#N)c2=O)cc1	none
O=C(Nc1ccc2ncnc(N3CCCCC3)c2c1)c1cccc(F)c1	none
O=C(c1ccc(F)cc1)N1CCN(Cc2noc(-c3cccc(F)c3)n2)CC1	none
CCN1C(=O)/C(=C\c2nc3ccccc3c(=O)n2-c2ccccc2[N+](=O)[O-])c2ccccc21	mHTT CaM bind 56.0
COc1ccc(/C=C2/N=C(c3cccc(Br)c3)OC2=O)c(OC)c1	none
O=C(c1ccc(F)cc1)N1CCCC(c2ccnc(Nc3ccccc3)n2)C1 (centres undefined)	none
CC(=O)NC1=NN(C(C)=O)C2(S1)C(=O)N(C(C)=O)c1ccc(Br)cc12 (centres undefined)	mHTT CaM bind 52
COC(=O)c1cc(Nc2ccc3c(c2)OCO3)c2cccc(F)c2n1	mHTT CaM bind 51
Oc1c(C=NCc2ccc(Cl)cc2Cl)[nH]c2ccc(Br)c(Cl)c12	mHTT CaM bind 58.0
O=[N+]([O-])c1ccc(N2CCN(CCO)CC2)c2ncccc12	none
O=[N+]([O-])c1ccccc1S(=O)(=O)Nc1ccc(Cl)c(Cl)c1	none
COc1ccccc1NC(=O)c1c(NCc2cccc(F)c2)sc2c1CCC2	mHTT CaM bind 63
CN1C(=O)CC(N2CCN(c3nc4ccccc4s3)CC2)C1=O (centres undefined)	none
CSc1nnc2c(n1)OC(c1ccccc1O)Nc1ccccc1-2 (centres undefined)	none
C=CCOc1nc2c(c(=O)n(C)c(=O)n2C)n1C	mHTT CaM bind 100!
CCCCNC(=O)C1CC(=O)N(CCc2ccccc2)C1 (centres undefined)	none
CCCCNC(=S)N1CCc2cc(OC)c(OC)cc2C1COc1ccc(C(=O)OCC)cc1 (centres undefined)	none
Cc1cc(=O)n(CC(=O)Nc2ccccc2C#N)cn1	none
Cc1ccccc1C(=O)N1CCc2c(c(C(=O)NCc3ccc(Cl)cc3)nn2C)C1	none
N#Cc1c(-c2ccco2)cc(-c2cccs2)[nH]c1=O	Pf apPOL block 83.1 (no result: mHTT CaM bind)
O=C(Nc1nc(-c2ccccn2)cs1)c1cc2cc([N+](=O)[O-])ccc2s1	none
CCCCNc1nc2ccncc2n(Cc2ccccc2)c1=O	none
O=C(CCSc1ccc(Br)cc1)c1ccc(Cl)cc1	none (no result: mHTT CaM bind)
COc1ccc2c(c1)OC(=Cc1ccc(Cl)cc1)C2=O	none
O=C(NCc1ccccn1)c1ccc(CSCc2ccccc2Cl)o1	none
Cc1ccc2c(c1)C1C=CCC1C(c1ccccc1Br)N2 (centres undefined)	mHTT CaM bind 77
COc1ccc(C2CC(c3ccc(Br)cc3)Nc3ncnn32)c(OC)c1 (centres undefined)	mHTT CaM bind 57
Cc1nnc(-c2cc(C)n(CC(=O)Nc3ccc(Br)cc3C)c2C)o1	none
CSc1scc2c1C(=O)C(=CN(C)C)CC2	Pf apPOL block 93.0 (no result: mHTT CaM bind)
COc1ccc(N2C(=O)CCC(C(=O)Nc3ccc(C)c(F)c3)C2c2ccc(F)cc2)cc1 (centres undefined)	none
COc1ccc(C(=O)N2CCN(c3ccc([N+](=O)[O-])c(N4CCc5ccccc5C4)c3)CC2)cc1	none
COC1CCCCC1Nc1ccc2c(c1)CCC2 (centres undefined)	mHTT CaM bind 52 (no result: Pf apPOL block)
CCOc1cc(C(=O)Nc2c3c(nn2-c2ccccc2)CSC3)cc(OCC)c1OCC	none
COc1ccc(C2CC(=O)C3=C(C2)Nc2ccccc2NC3c2cccc([N+](=O)[O-])c2)cc1OC (centres undefined)	none
CCOC(=O)COc1ccc2c(c1)OC(=Cc1ccco1)C2=O	none
COCCNC(=O)c1cccc([N+](=O)[O-])c1C	none
O=C(Nc1ccc2c(c1)C1C=CCC1C(C(=O)O)N2)c1ccc(Cl)cc1Cl (centres undefined)	mHTT CaM bind 94
Cc1nc(C(=O)NCc2ccc(N3CCCC3)cc2)c(C)n1C1CCN(C)CC1	mHTT CaM bind 55
COc1ccc(CNC(=O)c2cnn3c(C)c(Cc4cccc(Cl)c4)c(C)nc23)cc1	none
NC(=NOC(=O)Nc1ccc(OC(F)(F)F)cc1)c1cnccn1	none (no result: mHTT CaM bind)
Cc1ccc(NC(=O)Nc2cccc(Cl)c2)nc1	none
O=C(CNC1=NCCC1)c1ccc(Br)cc1	none
